High-throughput results (PubChem BioAssay)
Shown are actives, neighbours in structure and some others; about 4.7% of the full set was active somewhere.
ADAM17 inh: ADAM17 inhibition, QFRET primary screen; inhibition, % at 6.95 µM; recombinant ADAM17, EDANS/DABCYL FRET peptide cleavage; AID 720648; 370,000 compounds, 0.83% hits;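 active = inhibition above the mean of compounds lying between control limits plus 3 SD, set per campaign, cut at about 8.5% in these data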;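 also: 0% = DMSO-only wells as the low control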
Pemphigus Ab inh: inhibitors of pemphigus antibody binding to human desmoglein-3; P32926; DSG3-coupled beads, scFv-anti-DSG3-GFP binding, flow cytometry; stronger effect = lower value; binding (percent of control), % at 10 µM; 310,000 compounds, 0.48% hits; AID 588358;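 active = binding more than 3 SD below its plate's average and above zero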
ADAM10 inh: inhibits human ADAM10. O14672. inhibition, % at 7 µM. recombinant ADAM10, EDANS/DABCYL FRET peptide cleavage, 3 h. AID 720582. 370,000 compounds, 0.62% hits;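 active = inhibition above a per-campaign cutoff equal to the mean of compounds falling between control-based bounds plus 3 SD, cut at about 20% in these data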;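 also: 0% = DMSO wells while the 100% control is not disclosed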
Target sequence (O14672 214-748 limits assumed): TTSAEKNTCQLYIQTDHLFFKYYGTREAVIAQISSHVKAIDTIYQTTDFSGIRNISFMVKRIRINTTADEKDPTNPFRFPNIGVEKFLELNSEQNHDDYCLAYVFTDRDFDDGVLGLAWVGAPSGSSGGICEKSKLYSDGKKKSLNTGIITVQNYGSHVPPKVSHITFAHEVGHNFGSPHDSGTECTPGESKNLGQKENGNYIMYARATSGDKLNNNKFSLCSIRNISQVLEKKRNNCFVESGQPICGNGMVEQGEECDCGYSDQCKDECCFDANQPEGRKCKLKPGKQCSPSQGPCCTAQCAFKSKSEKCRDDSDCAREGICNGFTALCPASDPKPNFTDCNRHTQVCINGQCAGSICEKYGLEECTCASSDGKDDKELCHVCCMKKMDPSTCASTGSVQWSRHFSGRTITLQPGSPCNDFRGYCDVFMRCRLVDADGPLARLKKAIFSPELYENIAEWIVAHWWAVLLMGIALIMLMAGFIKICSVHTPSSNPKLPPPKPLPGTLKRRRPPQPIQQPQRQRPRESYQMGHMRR
KLK7 zymogen act: proKLK7 (human) activation, primary screen | activation, % at 7 µM | 370,000 compounds, 0.9% hits | purified proKLK7, EDANS-DABCYL substrate fluorescence; 100% is mature enzyme control, 0% vehicle | P49862 | AID 652039;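 active = activation above the mean of all tested compounds plus 3 SD, computed per campaign excluding outliers beyond control limits, cut at about 13% in these data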
MPTP inh: permeability transition pore inhibition | 360,000 compounds, 1.4% hits | AID 602449 | inhibition, % at 10 µM | isolated mouse mitochondria, Ca2+ swelling absorbance, 30 min;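 active = inhibition of 50% or more, scaled per plate between neutral and stimulator controls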;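 also: 0% = DMSO wells given calcium and 100% = 1 mM EGTA wells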
rCAG binder: molecules binding r(CAG) RNA repeats; r(CAG) RNA repeat, TO-PRO-1 dye displacement fluorescence; inhibition, % at 3 µM; 370,000 compounds, 1.3% hits; AID 651821;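 active = inhibition above the plate cutoff, the mean of all test compounds on that plate plus 3 SD, cut at about 35% in these data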;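 also: 0% = DMSO alone and 100% = 100 µM mitoxantrone as full dye displacement; higher means more dye released from RNA so lower well fluorescence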
proKLK7 act conf: proKLK7 activation, confirmation; shares compounds with KLK7 zymogen act; purified proKLK7, EDANS-DABCYL substrate fluorescence; scaled: vehicle 0, mature enzyme 100; activation, % at 7 µM; 3,200 compounds, 68% hits; AID 686949;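 active = activation, as change over the incubation, above the mean of all tested compounds plus 3 SD, cut at about 13% in these data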
EDANS interfere: counter-screen for kallikrein-7 activators: EDANS-DABCYL optical interference; EDANS-DABCYL substrate fluorescence interference, no enzyme, 4 h; solvent 0%, active enzyme control 100%; AID 686952; activation, % at 7 µM; 3,200 compounds, 80% hits; shares compounds with KLK7 zymogen act;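 active = activation above the all-compound mean plus 3 SD, ignoring values outside control-based bounds, cut at about 4.8% in these data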;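 also: value is the 4 h activation minus the activation read at time zero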
K7 EDANS ctr: counter-screen for kallikrein-7 activators: EDANS-DABCYL interference, dose response; EDANS-DABCYL peptide fluorescence interference, no enzyme; shares compounds with KLK7 zymogen act; 250 compounds, 20% hits; EC50, µM;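 active = compounds that raise the fluorescence signal in this interference counterscreen, with EC50 at or below 10 µM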;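 also: intact quenched peptide substrate alone read at 355 nm excitation and 520 nm emission; signal is fluorescence gain from T0 to T4 after four hours at room temperature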
* = called active by the depositor.

What do the screens show for `Cc1ccc(-c2csc(NC(=O)Cn3cnc4c3c(=O)n(C)c(=O)n4C)n2)cc1C`?
ADAM17 inh: -2; ADAM10 inh: -8; KLK7 zymogen act: 4; MPTP inh: 0; rCAG binder: 20

Results for Oc1ccc(C=Nc2ccccc2-c2nc3ccccc3[nH]2)cc1 ?
ADAM17 inh: inactive; Pemphigus Ab inh: 95; ADAM10 inh: inactive; KLK7 zymogen act: 81*; MPTP inh: -1; rCAG binder: 11; proKLK7 act conf: 30*; EDANS interfere: 29*

How did COc1cc2ccccc2cc1C(=O)OCC(=O)N1CCOCC1 do in these assays?
ADAM17 inh: -262; Pemphigus Ab inh: 100; ADAM10 inh: inactive; KLK7 zymogen act: 15*; MPTP inh: -3; rCAG binder: -2; proKLK7 act conf: 22*; EDANS interfere: 19*; K7 EDANS ctr: >69

Results for CCN(CC)CCCNc1cc(C(F)(F)F)c(C#N)c2nc3ccccc3n12 ?
ADAM17 inh: -152; Pemphigus Ab inh: 108; ADAM10 inh: -369; KLK7 zymogen act: 53*; MPTP inh: 0; rCAG binder: -5; proKLK7 act conf: -7; EDANS interfere: -11

What do the screens show for `CCCc1nc2c(C)cc(Br)cn2c1Cc1ccc(OC)cc1C`?
ADAM17 inh: -8; ADAM10 inh: -13; KLK7 zymogen act: 0; MPTP inh: 1; rCAG binder: 0

Results for N=c1c(C(=O)NCCc2ccccc2)cc2c(=O)n3ccccc3nc2n1CCCN1CCOCC1 ?
ADAM17 inh: inactive; Pemphigus Ab inh: 112; ADAM10 inh: inactive; KLK7 zymogen act: 29*; MPTP inh: 0; rCAG binder: 6; proKLK7 act conf: 8; EDANS interfere: 7.7*

How did CCOC(=O)CN1C(=O)[C@]2(OCCC=C[C@H]2C)c2c(Br)cccc21 do in these assays?
ADAM17 inh: -3; ADAM10 inh: 2; KLK7 zymogen act: -1; rCAG binder: 0

Results for O=c1n2c(c(O)n1C1CCCCC1)C(c1ccccc1)=Nc1ccccc1C2 ?
ADAM17 inh: 3; ADAM10 inh: 0; KLK7 zymogen act: 0; MPTP inh: -1; rCAG binder: 3

What do the screens show for `COc1ccc(C2C=C(c3ccc(C)c(C)c3)Nc3ncnn32)c(OC)c1OC` (centres undefined)?
ADAM17 inh: -73; Pemphigus Ab inh: 104; ADAM10 inh: -315; KLK7 zymogen act: 18*; MPTP inh: -1; rCAG binder: 1; proKLK7 act conf: 24*; EDANS interfere: 30*

What do the screens show for `O=C(N[C@H](Cc1ccccc1)C(=O)O)[C@H]1O[C@@H](n2ccc(=O)[nH]c2=O)[C@H](O)[C@@H]1O`?
ADAM17 inh: -7; ADAM10 inh: -16; KLK7 zymogen act: 0; rCAG binder: -2

How did COc1ccc(O)c(C(=O)CC(=O)c2ccncc2)c1 do in these assays?
ADAM17 inh: -137; ADAM10 inh: -482; KLK7 zymogen act: 14*; MPTP inh: -1; rCAG binder: 2; proKLK7 act conf: 282*; EDANS interfere: 290*

Results for O=C(Nc1cccc(C(=O)Nc2ccc(Br)cc2)c1)c1ccccc1 ?
ADAM17 inh: 3; Pemphigus Ab inh: 100; ADAM10 inh: 9; KLK7 zymogen act: 0; MPTP inh: 27; rCAG binder: 10

What do the screens show for `O=C(c1ccco1)N1CCN(Cc2cc(=O)oc3cc(O)ccc23)CC1`?
ADAM17 inh: inactive; Pemphigus Ab inh: 101; ADAM10 inh: inactive; KLK7 zymogen act: 90*; MPTP inh: 0; rCAG binder: 5; proKLK7 act conf: 57*; EDANS interfere: 68*

How did Cc1ccc2nc3c(cc(C(=O)NCCCn4ccnc4)n3C)c(=O)n2c1 do in these assays?
ADAM17 inh: inactive; Pemphigus Ab inh: 97; ADAM10 inh: inactive; KLK7 zymogen act: 67*; MPTP inh: 0; rCAG binder: 4; proKLK7 act conf: 62*; EDANS interfere: 79*
